Source: PubChem BioAssay (EPA / NIEHS)
Activity calls are given as the source filed them. Rule for the calls: active = hit-call score of the fitted dose curve at least 0.9, where 1 is the maximum; inactive = score below 0.9.

Experiments:
Conditions in all cases: mRNA level, 48 h; actives raise or lower the signal
[1] = read-out: Bcl-2 (BID) gene, BID (gene 637); assay: LTEA_HepaRG_BID: Life Technologies and Expression Analysis (LTEA) Assay for Bcl-2 (BID) gene using HepaRG (AID 2283476)
Summary of the method: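 Gene expression by qRT-PCR in HepaRG cells after 48 h exposure, duplicate wells, eight half-log concentrations topping at 100 uM in 0.5% DMSO. Normalized to ACTB, GAPDH, POLR2A; bidirectional fitting relative to DMSO.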

Caspase-3 (Homo sapiens) = Caspase-3 (Homo sapiens) (UniProt P42574); assay: LTEA_HepaRG_CASP3: Life Technologies and Expression Analysis (LTEA) Assay for cysteine-aspartic acid protease (CASP3) using HepaRG (AID 2283477)
Sequence of Caspase-3 (Homo sapiens) (P42574 whole entry, looked up): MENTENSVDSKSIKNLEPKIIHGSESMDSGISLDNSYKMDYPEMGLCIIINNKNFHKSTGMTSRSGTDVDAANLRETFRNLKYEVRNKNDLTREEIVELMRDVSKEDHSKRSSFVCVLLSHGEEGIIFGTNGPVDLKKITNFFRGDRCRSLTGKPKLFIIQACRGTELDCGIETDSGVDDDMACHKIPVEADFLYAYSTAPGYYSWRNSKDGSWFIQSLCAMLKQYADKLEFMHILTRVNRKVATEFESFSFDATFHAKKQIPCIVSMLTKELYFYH
Summary of the method: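 Expression of CASP3 was quantified by TaqMan qRT-PCR against three housekeeping genes (ACTB, GAPDH, POLR2A), bidirectionally versus 0.5% DMSO. HepaRG cultures received compounds in duplicate, top 100 uM with half-log steps, for 48 h in serum-free induction medium.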

[2] = read-out: Cytochrome P450 (CYP24A1), CYP24A1 (gene 1591); assay: LTEA_HepaRG_CYP24A1: Life Technologies and Expression Analysis (LTEA) Assay for Cytochrome P450 (CYP24A1) using HepaRG (AID 2283478)
Summary of the method: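 mRNA of CYP24A1 quantified by TaqMan qRT-PCR (ACTB/GAPDH/POLR2A normalization) after 48 h chemical exposure of HepaRG cells, top concentration 100 uM, half-log steps, 0.5% DMSO vehicle, duplicates. Curves fitted bidirectionally against DMSO baseline.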

[3] = read-out: Cytochrome P450 (CYP1A2), CYP1A2 (gene 1544); assay: LTEA_HepaRG_CYP1A2: Life Technologies and Expression Analysis (LTEA) Assay for Cytochrome P450 (CYP1A2) using HepaRG (AID 2283479)
Summary of the method: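 CYP1A2 transcript measured by TaqMan qRT-PCR against three housekeeping genes after 48-hour chemical exposure of HepaRG cells. Eight-point half-log series topping at 100 uM in 0.5% DMSO, duplicates; gain or loss fitted relative to vehicle.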

[4] = read-out: cysteine-aspartic acid protease (CASP8), CASP8 (gene 841); assay: LTEA_HepaRG_CASP8: Life Technologies and Expression Analysis (LTEA) Assay for cysteine-aspartic acid protease (CASP8) using HepaRG (AID 2283480)
Summary of the method: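 HepaRG, 48 h exposure, duplicate wells; 8 conc, half-log from 100 uM, 0.5% DMSO. Serum-free induction medium. CASP8 mRNA by TaqMan qRT-PCR, norm. ACTB/GAPDH/POLR2A; gain/loss fitted vs DMSO.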

[5] = read-out: Cytochrome P450 (CYP2B6), CYP2B6 (gene 1555); assay: LTEA_HepaRG_CYP2B6: Life Technologies and Expression Analysis (LTEA) Assay for Cytochrome P450 (CYP2B6) using HepaRG (AID 2283481)
Summary of the method: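 CYP2B6 transcript level quantified by qRT-PCR against three housekeeping genes, fitted bidirectionally relative to DMSO. HepaRG cultures received chemicals for 48 h, 8-point half-log series from 100 uM in 0.5% DMSO, duplicate wells, serum-free induction medium.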

[6] = read-out: Cytochrome P450 2C19 (Homo sapiens) (UniProt P33261); assay: LTEA_HepaRG_CYP2C19: Life Technologies and Expression Analysis (LTEA) Assay for CYP2C19 using HepaRG (AID 2283482)
Summary of the method: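 CYP2C19 transcript levels by qRT-PCR, normalized to three housekeeping genes, in HepaRG cells after 48 h chemical exposure. Eight-point half-log series topping at 100 uM, 0.5% DMSO vehicle. Increases and decreases both fitted against DMSO.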

CYP2C8 (gene 1558) = assay: LTEA_HepaRG_CYP2C8: Life Technologies and Expression Analysis (LTEA) Assay for CYP2C8 using HepaRG (AID 2283483)
Summary of the method: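 CYP2C8 mRNA induction or loss, by qRT-PCR normalized to ACTB/GAPDH/POLR2A, is read in HepaRG cells after 48 h treatment. Concentrations run from 100 uM down in half-log dilutions, with 0.5% DMSO as vehicle and baseline.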

CYP2C9 (gene 1559) = assay: LTEA_HepaRG_CYP2C9: Life Technologies and Expression Analysis (LTEA) Assay for CYP2C9 using HepaRG (AID 2283484)
Summary of the method: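 Cells plated 48 h, switched to serum-free induction medium, then treated in duplicate for 48 h at eight concentrations (max 100 uM, 0.5% DMSO). RNA then analysed by qRT-PCR for CYP2C9; curves fitted in both directions relative to DMSO.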

[7] = read-out: Apoptosis regulator Bcl-2 (Homo sapiens) (UniProt P10415); assay: LTEA_HepaRG_BCL2: Life Technologies and Expression Analysis (LTEA) Assay for Bcl-2 gene using HepaRG (AID 2283475)
Summary of the method: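 Differentiated human HepaRG cells in serum-free induction medium exposed 48 h, in duplicate, to 8-point half-log series from 100 uM in 0.5% DMSO. BCL2 mRNA by qRT-PCR (TaqMan/Fluidigm), normalized to ACTB, GAPDH, POLR2A; bidirectional fit against DMSO.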

Measured: AC50

Sequence of Cytochrome P450 2C19 (Homo sapiens) (P33261 whole entry, looked up): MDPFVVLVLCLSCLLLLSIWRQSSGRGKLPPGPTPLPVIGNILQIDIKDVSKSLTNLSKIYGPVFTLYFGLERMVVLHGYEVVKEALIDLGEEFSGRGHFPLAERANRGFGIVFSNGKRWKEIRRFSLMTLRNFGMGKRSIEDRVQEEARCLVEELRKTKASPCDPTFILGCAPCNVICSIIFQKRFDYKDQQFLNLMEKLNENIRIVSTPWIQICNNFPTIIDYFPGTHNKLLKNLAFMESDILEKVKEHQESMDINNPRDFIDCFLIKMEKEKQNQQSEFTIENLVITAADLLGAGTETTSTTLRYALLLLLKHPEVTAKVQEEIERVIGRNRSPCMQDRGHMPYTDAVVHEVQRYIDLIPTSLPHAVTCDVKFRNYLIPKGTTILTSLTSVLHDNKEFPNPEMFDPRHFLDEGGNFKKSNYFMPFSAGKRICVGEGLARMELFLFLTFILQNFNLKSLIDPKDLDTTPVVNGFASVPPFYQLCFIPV
Sequence of Apoptosis regulator Bcl-2 (Homo sapiens) (P10415 whole entry, looked up): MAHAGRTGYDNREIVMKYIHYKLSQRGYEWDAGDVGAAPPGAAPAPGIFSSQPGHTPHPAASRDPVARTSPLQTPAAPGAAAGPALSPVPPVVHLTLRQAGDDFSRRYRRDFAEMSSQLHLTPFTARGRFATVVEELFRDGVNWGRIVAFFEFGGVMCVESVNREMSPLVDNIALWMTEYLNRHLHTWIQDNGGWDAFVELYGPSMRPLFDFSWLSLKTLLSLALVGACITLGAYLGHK

OCC(CO)(CBr)CBr
not listed: [7]
inactive: all other assays above

Cc1[nH]nc2c1N=C(c1ccccc1Cl)c1cc([N+](=O)[O-])ccc1N2
inactive: Caspase-3 (Homo sapiens) | [4]
active: [7] 8.98 µM | [2] 4.02 µM | [3] 11.5 µM | [5] 8.93 µM | [6] 4.24 µM | CYP2C8 (gene 1558) 7.45 µM | CYP2C9 (gene 1559) 5.12 µM

O=C(CCCN1CCC(O)(c2ccc(Cl)cc2)CC1)c1ccc(F)cc1
active: [7] 81.3 µM | [3] 82.6 µM | [5] 79.7 µM | CYP2C9 (gene 1559) 77.8 µM
not listed: [6]
inactive: all other assays above

CN(Cc1cnc2nc(N)nc(N)c2n1)c1ccc(C(=O)N[C@@H](CCC(=O)O)C(=O)O)cc1
active: [3] 0.0974 µM | [5] 0.16 µM
not listed: CYP2C9 (gene 1559)
inactive: all other assays above

O=C(c1ccccc1)c1ccccc1
inactive: [7] | [1] | Caspase-3 (Homo sapiens) | [4]

CCC(C)c1ccccc1O (centres undefined)
inactive: all assays above

O=C1NS(=O)(=O)c2ccccc21
inactive: all assays above

CC(=O)Nc1ccc(O)cc1
inactive: all assays above

CS(=O)(=O)c1ccc([C@@H](CC2CCCC2)C(=O)Nc2cnccn2)cc1Cl
inactive: [1] | Caspase-3 (Homo sapiens) | [4]
active: [7] 61.8 µM

CCCCCCCCCCCCCCC
active: [5] 5.89 µM | [6] 17.3 µM
inactive: all other assays above

N=C(N)c1ccc(OCCCCCOc2ccc(C(=N)N)cc2)cc1
inactive: [2]
active: [7] 73.6 µM | [1] 68.3 µM | Caspase-3 (Homo sapiens) 69.8 µM | [3] 5.43 µM | [4] 30.1 µM | [5] 3.74 µM | [6] 6.53 µM | CYP2C8 (gene 1558) 3.73 µM

CCCCCCCCCCCCOS(=O)(=O)O
active: [7] 86.9 µM | [3] 71.2 µM | [5] 94.1 µM | [6] 82.1 µM | CYP2C9 (gene 1559) 79 µM
inactive: [1] | Caspase-3 (Homo sapiens) | [2]

CCCCC(CC)C(=O)O (centres undefined)
inactive: all assays above

CCCCc1oc2ccccc2c1C(=O)c1cc(I)c(OCCN(CC)CC)c(I)c1
active: [7] 59.5 µM
inactive: [1] | Caspase-3 (Homo sapiens) | [4]

CN(C)CCOC(c1ccccc1)c1ccccc1
inactive: [7] | [1] | Caspase-3 (Homo sapiens) | [4]

CCCCC=O
inactive: all assays above
